# This excerpt belongs to a sample that is enriched for hits.
# DUX4 txn inh = inhibitors of DUX4-driven ZSCAN4 reporter expression, primary screen, 293T cells, Gaussia and Italica luciferase | activity change, negative = inhibition, % (no concentration beside the values) | 293T-iDUX4 ZSCAN4-Gaussia luciferase reporter, 24 h; stronger effect = lower value | AID 1224904, 2016 | actives 0.8% (n = 37,000);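 active means mean inhibition of at least 10% in the main channel, exceeding the control channel by a set limit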
# Numbers stand for hits; n = inactive; ! = not confirmed by another sample.
SMILES,DUX4 txn inh
COCC(=O)N1CC(=O)N2[C@@H](CO)[C@@H](c3ccc(C#Cc4cccnc4)cc3)[C@@H]2C1,n
O=C(c1cccc(F)c1)N1CC[C@@H]2[C@H]1c1cc(C#Cc3ccc(F)cc3)ccc1N[C@@H]2CO,-14
COc1ccc(C#Cc2ccc([C@H]3[C@@H](CO)N4CCCCN(Cc5ccncc5)C[C@H]34)cc2)cc1,-32.2
CO[C@H]1CC[C@H]2CCN(C)C(=O)CCCN(C)C(=O)c3cc(C#N)ccc3OC[C@@H]1O2,n
COc1ccc(NC(=O)N2CCCCN3[C@@H](CO)[C@H](c4ccc(C#CCC(C)C)cc4)[C@@H]3C2)cc1,n
COc1ccccc1C(=O)N1C[C@H]2[C@@H](c3ccccc31)[C@@H](CO)N2Cc1ccc(F)cc1,n
O=C(Cc1ccccn1)N1CC(=O)N2[C@@H](CO)[C@@H](c3ccc(-c4ccc(F)cc4)cc3)[C@@H]2C1,n
O=C(C1CC1)N1CC2(C1)[C@@H](c1ccccc1)[C@@H](CO)N2Cc1ccccc1F,n
O=C1N[C@H](Cc2ccccc2)COCc2cn(nn2)CC[C@H]1Cc1ccc(-c2ccccc2)cc1,n
Cc1ccccc1S(=O)(=O)N1[C@H](C#N)[C@H](c2ccc(-c3ccccc3)cc2)[C@H]1CO,n
CO[C@H]1CN(C)C(=O)c2ccc(NC(C)=O)cc2OC[C@@H](C)N(C(=O)c2ccccc2)C[C@@H]1C,n
CNC(=O)C[C@H]1CC[C@@H]2[C@H](COC[C@@H](O)CN2Cc2ccc(C(F)(F)F)cc2)O1,n
COc1ccccc1C#Cc1ccc2c(c1)[C@@H]1[C@@H](CCN1C(=O)c1ccc(F)cc1)[C@@H](CO)N2,n
OC[C@H]1[C@@H](c2ccc(C#CC3(O)CCCC3)cc2)[C@H]2CN(Cc3ccncc3)CCCCN21,n
CCCNC(=O)N1C[C@H](C)[C@H](OC)CN(C)C(=O)c2ccc(NC(=O)C3CCC3)cc2OC[C@H]1C,n
COc1ccccc1C#Cc1ccc([C@H]2[C@H](CO)N3CCCCN(CCC(F)(F)F)C[C@@H]23)cc1,-60.6
CNC[C@H]1Oc2c(NS(=O)(=O)c3cn(C)cn3)cccc2C(=O)N([C@H](C)CO)C[C@@H]1C,n
C[C@H]1CN([C@@H](C)CO)C(=O)c2c(c3ccccc3n2C)-c2ccccc2CO[C@H]1CN(C)Cc1ccc(O)cc1,n
COc1ccccc1CN1[C@H](CO)[C@H](c2ccccc2)C12CN(C(C)=O)C2,n
COc1ccc2c3c(n(C)c2c1)[C@@H](CO)N(C(=O)c1ccc(F)cc1)CC31CN(C(C)=O)C1,n
COC(=O)[C@H]1[C@H](CO)[C@H]2Cn3c(ccc(-c4cccc(F)c4)c3=O)[C@H]2N1CC1CC1,n
CO[C@H]1CN(C)C(=O)c2ccc(NC(=O)C3CCC3)cc2OC[C@@H](C)N(C(=O)CN(C)C)C[C@@H]1C,n
CCCC(=O)N1CC2(CN(S(=O)(=O)CC)C2)c2c(n(C)c3cc(OC)ccc23)[C@@H]1CO,n
CCS(=O)(=O)Nc1ccc2c(c1)C(=O)N(C)[C@H]1CC[C@H](CC(=O)NC)O[C@H]1CO2,n
O=C(C1CCC1)N1CC2(C1)[C@H](c1ccccc1)[C@H](CO)N2Cc1ccccc1F,n
SMILES,DUX4 txn inh
O=C(c1ccc(F)cc1)N1CC[C@@H]2[C@H]1c1cc(C#Cc3ccccc3F)ccc1N[C@@H]2CO,n
COc1ccc(NC(=O)N2C[C@@H]3N[C@H](C2)C3c2ccc(-c3cccnc3)cc2)cc1 (some centres not stated),n
COc1cccc(CN2[C@@H](CO)[C@@H](c3ccccc3)C23CN(Cc2ccccc2OC)C3)c1,-38.2
COc1ccc2c3c(n(C)c2c1)[C@H](CO)N(C(=O)c1ccc(F)cc1)CC31CCN(CC2CC2)CC1,n
O=C(c1ccc(F)cc1)N1CC[C@@H]2[C@H](CO)Nc3ccc(C#CC4CC4)cc3[C@@H]21,n
CO[C@H]1CN(C)C(=O)c2cc(NS(=O)(=O)c3cn(C)cn3)ccc2OC[C@H](C)N(CC2CC2)C[C@H]1C,n
O=C(c1ccncc1)N1CC2(C1)[C@@H](c1ccccc1)[C@@H](CO)N2CC1CCCC1,-28.1
O=C(NCc1ccc(F)cc1)[C@@H]1N[C@@H]2c3ccc(-c4ccccc4)c(=O)n3C[C@@H]2[C@H]1CO,n
O=C(Nc1cccc(F)c1)N1CCCCN2[C@H](CO)[C@H](c3ccc(-c4ccncc4)cc3)[C@@H]2C1,n
COCC(=O)N1CC2(CN(Cc3ccccc3)C2)c2c([nH]c3cc(OC)ccc23)[C@H]1CO,n
COc1ccc(S(=O)(=O)N2[C@@H]3CNC[C@H]2C3c2ccc(-c3ccccc3F)cc2)cc1 (some centres not stated),n
CCCC#Cc1ccc([C@H]2[C@H]3CN(Cc4ccncc4)CCCCN3[C@H]2CO)cc1,n
COc1ccc2c3c(n(C)c2c1)[C@@H](CO)N(CC1CC1)CC31CCN(C(C)=O)CC1,n
COc1ccc2c3c(n(C)c2c1)[C@@H](CO)N(CC1CC1)CC31CN(C(=O)c2ccc(F)cc2)C1,-26
OC[C@@H]1[C@@H](c2ccc(-c3cccc(F)c3)cc2)[C@H]2CN(Cc3cncnc3)CCCCN12,n
OC[C@@H]1[C@H](c2ccc(C#Cc3cccnc3)cc2)[C@H]2CN(Cc3ccccc3F)CCCCN12,-57
COc1ccccc1C(=O)Nc1ccc2c(c1)C(=O)N(C)[C@@H]1CC[C@H](CC(=O)NCc3ccc(Cl)c(Cl)c3)O[C@@H]1CO2,n
OC[C@H]1Nc2ccc(-c3cccc(F)c3)cc2[C@@H]2[C@H]1CCN2Cc1ccc(F)cc1,-24
O=C(NC1CCCC1)N1CC2(C1)[C@H](c1ccccc1)[C@H](CO)N2CC1CC1,n
O=C(Nc1ccccc1F)N1CCCCN2[C@H](CO)[C@H](c3ccc(C#Cc4cccnc4)cc3)[C@H]2C1,-36
COc1ccc2c3c(n(C)c2c1)[C@@H](CO)N(CC1CCOCC1)CC31CN(CC2CCOCC2)C1,n
O=C(N[C@H]1C=C[C@@H](CC(=O)N2CCc3ccccc3C2)O[C@H]1CO)C1CCC1,n
C[C@H]1CN([C@@H](C)CO)C(=O)CCCn2cc(nn2)CO[C@H]1CN(C)S(=O)(=O)c1ccc(-c2ccccc2)cc1,n
COc1ccc(C#Cc2ccc([C@@H]3[C@@H](CO)N4CCCCN(Cc5ccncc5)C[C@H]34)cc2)cc1,-25.7
COc1ccc(NC(=O)N[C@H]2CC[C@@H](CCn3cc(C4(O)CCCC4)nn3)O[C@@H]2CO)cc1,n
SMILES,DUX4 txn inh
C[C@H](CO)N1C[C@H](C)[C@H](CN(C)Cc2ccc(O)cc2)OCc2ccccc2-c2c(n(C)c3ccccc23)C1=O,n
O=C(c1ccc(F)cc1)N1CC[C@@H]2[C@H](CO)Nc3ccc(C#Cc4ccccc4F)cc3[C@@H]21,-29.6
COCC(=O)N1CC(=O)N2[C@H](C1)[C@H](c1ccc(C#Cc3cccnc3)cc1)[C@@H]2CO,n
OC[C@H]1[C@H](c2ccc(C#Cc3ccccc3F)cc2)[C@@H]2CN(Cc3cncnc3)CCCCN12,n
COc1ccc2c3c([nH]c2c1)[C@@H](CO)N(C(=O)NC(C)C)CC31CN(C(=O)NC2CCCC2)C1,n
CCC(=O)N1CC2(C1)[C@H](c1ccccc1)[C@@H](CO)N2Cc1ccccc1F,n
C[C@H](CO)N1C[C@H](C)[C@@H](CN(C)Cc2ccc(F)cc2)OCc2ccccc2-c2ccccc2C1=O,n
COc1cccc(S(=O)(=O)N2C[C@@H]3N[C@H](C2)C3c2ccc(-c3ccccc3F)cc2)c1 (some centres not stated),-68.6!
